Laboratory results as given in PubChem BioAssay AID492998 (Southern Research Specialized Biocontainment Screening …, 2010).
The campaign covered roughly 2,300 compounds. About 550 (24%) were called active. No rule for the calls is given here. These entries were drawn from the full list. Results with a measured potency or affinity are listed apart.

test: Vero E6 cell cytotoxicity, dose response, cytotoxicity control for non-replicating M. tuberculosis project, secondary assay (AID 492998); details: series mostly up to 20 µM

SMILES	outcome
Cc1ccc(C(=O)OCC(=O)N2CCCCCC2)c(O)c1	inactive
Cc1ccc(CCC(=O)Nc2ccc([N+](=O)[O-])cc2)o1	inactive
CN(C)c1ccc(NC(=O)COC(=O)c2cc(Cl)ccc2[N+](=O)[O-])cc1	inactive
CC[n+]1c(/C=C(\C)Nc2ccccc2)sc2ccccc21	inactive
CC(C)(C)c1cc(CN2CCN(CCO)CC2)cc(C(C)(C)C)c1O	inactive
COc1ccc(-c2noc(CCC(=O)Nc3cccc(C)c3)n2)cc1	inactive
Cc1ccc2c(CC(=O)OCC(=O)Nc3ccc(Cl)cn3)coc2c1	inactive
OC(CNCCc1ccc(C(F)(F)F)cc1)COc1ccc2ccccc2c1 (stereo unspecified)	inactive
CC(C)OC(=O)COc1ccc(-c2ccccc2)cc1	inactive
Cc1noc(C)c1COc1ccc(C(=O)Nc2ccccn2)cc1	inactive
N#Cc1nc(-c2ccc(OCc3ccccc3)cc2)oc1NCCCn1ccnc1	inactive
O=C(c1ccccc1[N+](=O)[O-])N1N=C(c2ccccc2)CC1(O)C(F)(F)F (stereo unspecified)	inactive
CC1=NN(C(=O)c2ccc(Cn3nc(C)c(Br)c3C)cc2)C(O)(C(F)(F)F)C1 (stereo unspecified)	inactive
CC1=NN(C(=O)c2csc(C)c2)C(O)(C(F)(F)F)C1 (stereo unspecified)	inactive
CC1=NN(C(=O)c2csc(C(C)C)c2)C(O)(C(F)(F)F)C1 (stereo unspecified)	inactive
CC(=O)N(c1nnc(-c2ccc(C)cc2)s1)C1CCCC1	inactive
COc1ccc(-c2nnn(Cc3ccccc3)n2)cc1	inactive
Cc1nnc(N/N=C/c2ccc(-c3ccc(Br)cc3)o2)n1N	inactive
O=C(OCC(=O)N1CCC(c2ccccc2)=N1)c1ccc([N+](=O)[O-])s1	inactive
O=C(NCCCN1CCOCC1)c1ccc(CSc2ccc(Cl)cc2)cc1	inactive
O=C(OCn1nnc2ccccc2c1=O)c1ccc(Br)o1	inactive
COc1cccc(C(=O)OCn2nnc3ccccc3c2=O)c1OC	inactive
C=CCOc1ccc(CNCCO)cc1OCC	inactive
CCc1cc(OCCCCNCc2ccccc2)ccc1Cl	inactive
CCCn1nnnc1NCc1ccc(CC)cc1	inactive

SMILES	outcome
O=C(CCCSc1nc2ccccc2s1)NCc1ccco1	inactive
CC(C)CCC1=NN(C(=O)c2ccco2)C(O)(C(F)(F)F)C1 (stereo unspecified)	inactive
O=C1CC(=O)CC(c2ccccc2)C1	inactive
Cc1cccc(N2CCN(Cc3ccc([N+](=O)[O-])o3)CC2)c1C	inactive
CCCC(=O)N1CCC(Cc2ccccc2)CC1	inactive
NC1=NC[C@H](Cc2ccccc2)N1CCCCC1CCCCC1	inactive
CCc1ccc(N2CCN(CCNC(=O)Nc3ccc(OC)cc3)CC2)cc1	inactive
COc1ccc(-c2cc(C(F)(F)F)nc(S(C)(=O)=O)n2)cc1	inactive
O=C(Oc1c(-c2ccco2)oc2ccccc2c1=O)c1cccnc1	inactive
CC(=O)Oc1c(-c2ccco2)oc2ccccc2c1=O	inactive
Cc1ccc2c(C)ccc(O)c2n1	inactive
Cc1cccc(NCc2nnc(-c3ccccc3)o2)c1C	inactive
CC(C)(C)C(=O)COc1ccccc1[N+](=O)[O-]	inactive
COc1cccc(C(=O)OCC(=O)Nc2nnc(-c3ccccc3)o2)c1	inactive
O=C(Nc1nnc(-c2ccc3c(c2)CCCC3)o1)c1c(F)cccc1F	inactive
Cc1cccc(C(=O)Nc2nnc(-c3cccnc3)o2)c1	inactive
CCOc1ccccc1C(=O)OCC(=O)Nc1nnc(-c2ccccc2)o1	inactive
CCCCNC(=O)Nc1nnc(-c2ccc(OCC)cc2)o1	inactive
CCS(=O)(=O)c1ncc(Cl)c(C(=O)Nc2ccc(S(=O)(=O)N(C)c3ccccc3)cc2)n1	inactive
CCOc1ccc(C(=O)Nc2nnc(C3=COCCO3)o2)cc1	inactive
c1ccc(-c2nnc(SCc3cn4ccsc4n3)o2)cc1	inactive
CCS(=O)(=O)c1ncc(Cl)c(C(=O)Nc2ccc(C)cc2)n1	inactive
CCCCn1c(N)c(-c2nc3ccccc3o2)c2c([N+](=O)[O-])nn(CC)c(=O)c21	inactive
CCOC(=O)c1sc(NC(=O)CCN2CC(C)OC(C)C2)c(C(=O)OCC)c1C (stereo unspecified)	inactive
CCCNC(=O)NC(=O)COc1ccc(-c2ccc(C#N)cc2)cc1	inactive

SMILES	outcome
Cc1ccc(NCCC(=O)c2cccs2)cc1Cl	inactive
Cc1ccc(Sc2ncccc2N)cc1	inactive
Oc1ccccc1CN1CCCC(N2CCN(c3cccc(C(F)(F)F)c3)CC2)C1 (stereo unspecified)	inactive
O=C(CCc1c[nH]c2ccccc12)Nc1ncccc1O	inactive
C/C(=N\Nc1ccc(Cl)cc1)c1ccccn1	inactive
CC(C)c1ccc(/C=N/NC(=O)c2ccccn2)cc1	inactive
C/C(=N\Nc1cccc2cccnc12)c1ccccn1	inactive
COc1cc(/C=N/NC(=O)c2ccccn2)ccc1OC(=O)c1cccs1	inactive
CC(/C=C\C=C\c1ccccc1)=N\NC(=O)c1cncc(Br)c1	inactive
COc1ccc2oc(=O)c(/C(C)=N/NC(=O)c3ccncc3)cc2c1	inactive
Cc1ccnc(NC(=O)CCc2c[nH]c3ccccc23)c1	inactive
CCCn1nnnc1NC(=O)COc1ccc(Br)cc1	inactive
Cc1ccccc1-n1c(C)cc(/C=N/NC(=O)c2ccncc2)c1C	inactive
O=[N+]([O-])c1ncccc1Oc1nc(-c2cccnc2)nc2ccccc12	inactive
Clc1ccccc1OCc1nnc(-c2ccccc2)o1	inactive
CCOC(=O)/C=C1\Nc2ccccc2OC1=O	inactive
N=c1oc2ccccc2cc1C(=O)Nc1ccccc1	inactive
N#CC(C(=O)Nc1ccccc1)=C1Nc2ccccc2N1	inactive
Cc1ccc(OC(=O)c2ccc(Br)o2)cc1	inactive
CCC(=O)c1ccc(OCC(=O)OCC(=O)c2cc(C)n(C3CC3)c2C)cc1	inactive
CC(C)(C)NCc1cc(Br)ccc1OCc1cccs1	inactive
O=C(OCC(=O)N1CCN(c2ccccc2)CC1)c1cnc(Cl)c(Cl)c1	inactive
O=C(NCc1ccco1)c1nc2ccccc2s1	inactive
O=C1CC(N2CCN(c3ccccc3)CC2)C(=O)N1CCc1ccccc1 (stereo unspecified)	inactive
COC(=O)COc1ccc(-c2ccccc2)cc1C=O	inactive

SMILES	outcome
CC(C)(O)C#Cc1ccc(C(=O)Nc2ccc3c(c2)OCO3)s1	inactive
O=C(Nc1nc2ccccc2[nH]1)c1cccc([N+](=O)[O-])c1	inactive
O=[N+]([O-])c1ccc2nc(SCc3cn4ccccc4n3)[nH]c2c1	inactive
C#CCSc1nnc(-c2ccc([N+](=O)[O-])cc2)o1	inactive
N/N=C(/Cc1nc2ccccc2[nH]1)c1ccc([N+](=O)[O-])cc1	inactive
CC1(C)CC(=O)C(C2NCCc3ccccc32)=C(O)C1 (stereo unspecified)	inactive
CCCOc1ccc(N2CC(C(=O)Nc3ccccn3)CC2=O)cc1 (stereo unspecified)	inactive
COc1ccc(/C=N/NC(=O)C(=O)NCc2cccnc2)cc1OC	inactive
COc1cc(OC)c2c(OC)cccc2n1	inactive
CC(C)(C)Sc1ccc2nc3c(n2c1)CCCC3	inactive
CC(/C=C/c1ccc2c(c1)OCO2)=N/NC(=O)C1COc2ccccc2O1 (stereo unspecified)	inactive
CCOC(=O)Cn1nc(/C=C/c2ccccc2)ccc1=O	inactive
CCOc1cccc2cc(C(=O)NC(C)c3ccccc3)c(=N)oc12 (stereo unspecified)	inactive
O=C(Nc1nnc(C2=COCCO2)o1)c1cccc(C(F)(F)F)c1	inactive
O=C(N/N=C/c1ccc(O)cc1)c1cccc(C(F)(F)F)c1	inactive
Nc1ccccc1Nc1ccccc1	inactive
CCCCCCOC(=O)C(C#N)c1nc2ccccc2nc1N1CCN(CC)CC1 (stereo unspecified)	inactive
CCCn1c(O)c(N=NC(=O)c2ccco2)c2ccccc21	inactive
CCc1ccc(N2C(=O)CC(N3CCC(C(=O)OC)CC3)C2=O)cc1 (stereo unspecified)	inactive
O=C(NCCc1c[nH]c2ccccc12)c1cc2ccccc2oc1=O	inactive
O=C(CNC(=O)c1ccccc1)OC1CCCCC1	inactive
CCCCCCCC(=O)N/N=C/c1ccc([N+](=O)[O-])o1	inactive
Cc1cc(C)cc(OCC(=O)N/N=C/c2ccc([N+](=O)[O-])o2)c1	inactive
O=C(CCSc1nnc(-c2ccccc2)o1)N1CCOCC1	inactive
Cc1cc(C)n2nc(N)c(N=Nc3ccccc3)c2n1	inactive

SMILES	outcome
CCC(C)n1nnc2c(=O)oc3ccccc3c21 (stereo unspecified)	inactive
CCOc1ccc(NC(=O)COC(=O)C2(C)CC2(Cl)Cl)c([N+](=O)[O-])c1 (stereo unspecified)	inactive
N#Cc1cc(N)ccc1-n1cccc1	inactive
N/C(=N\OC(=O)CC1CCCCC1)c1ccncc1	inactive
CC(C)CN1C(=O)CC(Sc2ccccc2C(=O)O)C1=O (stereo unspecified)	inactive
O=C1CC(N2CCC(c3nc4ccccc4o3)CC2)C(=O)N1 (stereo unspecified)	inactive
COc1ccccc1NC(=O)CCN1CCN(c2ccc(Cl)cc2)CC1	inactive
CC(C)n1c(=S)[nH]c2ccccc2c1=O	inactive
O=C(N/N=C/c1ccc(Br)s1)c1cccnc1	inactive
Cc1ccc(C(=O)N/N=C\c2ccc[nH]2)cn1	inactive
Cc1ccc(C(=O)N/N=C/C=C/c2ccccc2)cc1	inactive
Cc1ccc(C(=O)N/N=C\c2ccc(-c3ccc(Cl)cc3)o2)cn1	inactive
O=C(N/N=C/c1ccc([N+](=O)[O-])s1)c1ccccc1	inactive
Cn1cccc1/C=N/NC(=O)c1ccncc1	inactive
COc1cccc(-c2nc(C=O)cs2)c1	inactive
CCCOc1ccc(N2C(=O)CC(N3CCCC(C(=O)N4CCCC4)C3)C2=O)cc1 (stereo unspecified)	inactive
COC(=O)CN(C#N)c1nc(SC)nc(N(C)C)n1	inactive
CC(C)C[C@H]1CN=C(Nc2ccccc2)N1CCCC1CCCCC1	inactive
CCSc1nc(O)c(C2OC(=O)c3c2ccc(OC)c3OC)c(=O)n1-c1ccccc1 (stereo unspecified)	inactive
CCOc1cccc2cc(C(=O)Nc3nccs3)c(=O)oc12	inactive
O=C(CN1CCC(NC(=O)c2cccc(F)c2)CC1)Nc1ccc(Br)cc1	inactive
